Tg IFNy HTS: inhibitors of Toxoplasma gondii growth with IFN-gamma | Toxoplasma gondii growth in IFN-gamma-treated host cells; stronger effect = lower value | activity change, negative = inhibition, % (no concentration beside the values) | 3.8% of 69,000 active | AID 1259416; in the data active means activity change below about -70%, passing the limit was not always enough;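 further: host cells are HeLa cells infected with Toxoplasma gondii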
An asterisk follows results filed as active; ! = not active in a repeat. Many of the other results were omitted from the sample, so hits are more common in it than they were.

SMILES | Tg IFNy HTS
CO[C@H]1CCC(O[C@H]2CC([C@]3(C)CC[C@]4(C[C@H](O)[C@@H](C)[C@@H]([C@@H](C)/C=C(\C)C(=O)[C@H](C)C[C@H](C)C(=O)O)O4)O3)O[C@]3(O[C@@H](C4O[C@@](O)(CO)[C@H](C)C[C@@H]4C)C[C@@H]3C)[C@@H]2C)O[C@@H]1C (stereo partly drawn) | -78.2*
COc1ccc(CN2CCC3(CC2)COCCN3CC2CC2)cn1 | -21.5
Cc1ccc(N2CCC[C@@]3(C(=O)O)CN(C(C)C)C[C@H]3C2)nn1 | 172.3
c1ccc(CCN2CCCC3(CCNC3)C2)cc1 (stereo not drawn) | -48.9
COCCN1CCN(Cc2nccn2C)Cc2cccnc21 | -26.1
COc1cc2cc(c1Cl)N(C)C(=O)C[C@H](OC(=O)C(C)C)[C@]1(C)O[C@H]1[C@H](C)[C@@H]1C[C@@](O)(NC(=O)O1)[C@H](OC)/C=C/C=C(/C)C2 | -80.5*
O=C(Nc1ccc(CC(=O)N2CCN3CCNC(=O)C3C2)cc1)C1CC1 (stereo not drawn) | 4.5
O=C(Nc1ccc(F)cc1F)c1cc2cccnc2n(Cc2ccc(Cl)cc2)c1=O | 94.5
C#CC1(O)CCC2C3CCC4=CC(=O)CCC4(C)C3CCC21C (stereo not drawn) | -42.6
CC12CCC3C4CCCC=C4CCC3C1CCC2O (stereo not drawn) | -58.9
c1ccc(CN2CC[C@H]3[C@@H]2CCN3Cc2cccs2)nc1 | -13.5
COc1ccc2c(c1)C1(CCN(C(=O)c3ccc(F)c4ccccc34)CC1)CC2CC(=O)O (stereo not drawn) | -13.5
O=C(Nc1cccc(F)c1)c1cc2cccnc2n(Cc2ccc(Cl)cc2)c1=O | 13.1
Cc1ccc(CNC(=O)c2cc3cccnc3n(Cc3ccc(F)cc3)c2=O)cc1 | -8.1
Cc1ccc(CNC(=O)c2cc3cccnc3n(Cc3ccc(Cl)cc3)c2=O)cc1 | 30.5
O=C(Nc1ccncc1)C(=O)c1cn(Cc2ccc(Cl)cc2)c2ccccc12 | -78.2*
CC(C)(C)c1cc(C=C(C#N)C#N)cc(C(C)(C)C)c1O | -79.7*
O=C1NC2(CCNCC2)CC1c1ccncc1 (stereo not drawn) | -0.9
CN1CCOCC12CCN(c1nccc(C(F)(F)F)n1)CC2 | 25.3
N#CC(C#N)=Cc1ccc(O)c(O)c1 | -0.2
O=C(NCc1cc(F)cc(F)c1)c1c(O)c2cccnc2n(Cc2ccccc2)c1=O | -103.2*
Cn1ccnc1CN1CCCC2(CCNC2=O)C1 (stereo not drawn) | -60.8
O=C(Nc1ccccc1Cl)c1c(O)c2cccnc2n(Cc2ccccc2)c1=O | 24.8
CCOc1ccc(C2NCCc3[nH]cnc32)cn1 (stereo not drawn) | 3.6
COc1ccc2n[nH]c(CN3C[C@@H]4[C@H](C3)[C@H]3CC[C@@H]4O3)c2c1 | 27.1
SMILES | Tg IFNy HTS
Cc1cc(NC(=O)c2cc3cccnc3n(Cc3ccccc3)c2=O)no1 | 93.5
O=[N+]([O-])c1cc([As](=O)(O)O)ccc1O | 17.2
C=CCOCc1cncc2c1CCN(C1CCOC1)C2 (stereo not drawn) | -0.4
O=C(Nc1ccc2c(c1)OCO2)c1cc2cccnc2n(Cc2ccc(F)cc2)c1=O | 233.3
CCCCNC(=O)c1cc2cccnc2n(Cc2ccccc2)c1=O | -6.1
O=C(/C=C/c1ccccc1)C1C(=O)NC23CCCCC2C1c1ccccc1O3 (stereo not drawn) | -64.2
O=c1cccc2n1C[C@@H]1C[C@H]2CN(Cc2cn[nH]c2-c2ccc(F)cc2)C1 | 1.6
COCCN(Cc1sccc1C)C(=O)c1c(C)n(C)c2ccc(OC)cc12 | -30.3
O=C(NCc1ccc(F)cc1)c1c(O)c2cccnc2n(Cc2ccccc2)c1=O | -99.1*
COc1ccc(C2=NCC(=O)N(Cc3nc(-c4ccccc4)oc3C)c3sc4c(c32)CCCC4)cc1 | -87.0*
CC1(C)CC[C@]2(C(=O)O)CC[C@]3(C)[C@H](C(=O)C=C4[C@@]5(C)C=C(C#N)C(=O)C(C)(C)[C@@H]5CC[C@]43C)[C@@H]2C1 | -78.5*
CCCN1CCC[C@@H]2Cc3[nH]ncc3C[C@H]21 | -73.2*
COCCN1CCO[C@H]2CN(S(=O)(=O)c3cccnc3)C[C@@H]2C1 | 1.6
CC(C)CCNC(=O)c1cc2cccnc2n(Cc2ccc(F)cc2)c1=O | -25.0
CN(C)C(=O)CN1CCC2C1CC(=O)N2Cc1cccnc1 (stereo not drawn) | 6.2
c1ccc2c(c1)C(OCC1CC1)[C@@H]1CNC[C@@H]21 (stereo partly drawn) | 4.3
O=C(Nc1ccccc1C(F)(F)F)c1cc2cccnc2n(Cc2ccccc2)c1=O | 4.3
C[C@]12CC[C@H]3[C@@H](CC[C@]4(O)C[C@@H](O)CC[C@]34C=O)[C@@]1(O)CC[C@@H]2C1=CC(=O)OC1 | -63.3
Cc1ccc(CN2C[C@@H]3OCCN(c4ncccn4)[C@H]3C2)s1 | -65.8
C[C@]12CC[C@H]3[C@@H](CCC4=CC(=O)CC[C@@H]43)[C@@H]1CC[C@@H]2O | -76.2*
COCCNC(=O)C[C@H]1COC[C@H]2CN(Cc3ccncc3)C[C@@H]12 | -28.9
CNC(=O)[C@H]1C[C@@H]2OCC[C@@H]2N(Cc2ccc3ccccc3n2)C1 | 7.7
Cc1cc(CN2C[C@H]3COC[C@H](CC(=O)N(C)C)[C@@H]3C2)no1 | 6.4
Cc1ccc(CN2CC[C@H]3[C@@H]2CCN3C(=O)Cc2cccc(F)c2)o1 | -5.0
CCN1CCN(C(=O)Cc2ccc(Nc3ncc(F)c(Nc4ccc(C(=O)Nc5ccccc5Cl)cc4)n3)cc2)CC1 | -72.8*

High-throughput results: PubChem, Broad Institute
